According to PubChem BioAssay (NCATS):
Results filed as inconclusive are left out. A call without a number means that no potency is given here. Calls of active or inactive are those of the source. Calls follow the shape of the dose curve; as a rule, active = well fitted inhibition curve with a large enough effect; inconclusive = small, poorly fitted or top-dose-only effect; inactive = flat fitted curve, though single readings scatter.

System: DIV30
Assay: qHTS profiling for inhibitors of Plasmodium falciparum proliferation (AID 504749); also: nearly all actives have a fitted effect of over 60% in size
Details: P. falciparum in erythrocytes, SYBR Green DNA, 72 h; series mostly up to 28.7 µM
Outline: (§1)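 P. falciparum-infected erythrocytes (0.3% parasitemia, 2.5% hematocrit final) were exposed to compounds for 72 h at 37 C in 5% CO2, then lysed with SYBR Green buffer overnight at room temperature; parasite DNA fluorescence was normalized to artemisinin and DMSO controls.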
Potency is read from the fitted curve at half-maximal effect.

SMILES	Potency
CCCN1CCCC2Cc3nc(N)ncc3CC21 (centres undefined)	inactive
COc1ccc2c3c1O[C@H]1[C@@H](O)C=C[C@H]4C(C2)NCCC341 (some centres undefined)	inactive
CCCCCC(O)C1C(=O)OC(C)C(O)\C=C/C=C\C=C/C=C\C=C(\C)C(O)C(O)C(O)CC(O)CC(O)CC(O)CC(O)CC1O (centres undefined)	inactive
CCCCCc1cc(O)c2c(c1)OC(C)(C)C1CC=C(C)CC21 (centres undefined)	2390 nM (active)

System: Dd2
Assay: as above
Details: P. falciparum in erythrocytes, SYBR Green DNA, 72 h; series mostly up to 28.7 µM
Outline: as §1

SMILES	Potency
C[C@H](N)Cc1ccccc1	inactive
C[C@]12C=CC(=O)C=C1CC[C@@H]1C2CC[C@]2(C)OC(=O)CCC12 (some centres undefined)	inactive
OCC(O)[C@H]1O[C@@H]2O[C@H](C(Cl)(Cl)Cl)O[C@@H]2[C@H]1O (some centres undefined)	inactive
CC1(C)[C@@H](C=C(Cl)Cl)[C@@H]1C(=O)OCc1c(F)c(F)cc(F)c1F	inactive
CC1(C)S[C@@H]2[C@H](N)C(=O)N2C1C(=O)O (some centres undefined)	inactive
C=C1Nc2ccccc2C(=O)N1c1ccccc1C	inactive
CC1OC(O[C@H]2C[C@@H](O)[C@]3(CO)[C@@H]4C(CC[C@]3(O)C2)[C@@]2(O)CC[C@H](C3=CC(=O)OC3)[C@@]2(C)C[C@H]4O)C(O)C(O)C1O (some centres undefined)	inactive
O=[N+]([O-])OC1CO[C@H]2C(O[N+](=O)[O-])COC12 (some centres undefined)	inactive
CCOC(=O)/C=C(C)/C=C/CC(C)CCCC(C)C (centres undefined)	inactive
[S]=[Sb][S][Sb]=[S]	inactive
CN1C2CCC1C(C(=O)O)C(OC(=O)c1ccccc1)C2 (centres undefined)	inactive
C[C@@H]1CC[C@H]2[C@@H](C)C(=O)O[C@@H]3OC4(C)CC[C@@H]1C32OO4 (some centres undefined)	6.3 nM (active)
Cc1ccc2c(c1)[C@@H]1CN(C)CC[C@H]1N2	inactive
Nc1nc(O)c(-c2ccccc2)o1	inactive
C=CC[N+]1(C)CCC23c4c5ccc(O)c4O[C@H]2C(=O)CC[C@@]3(O)C1C5 (some centres undefined)	inactive
OC[C@@H](O)[C@H]1O[C@@H]2OC(C(Cl)(Cl)Cl)O[C@H]2[C@H]1O (some centres undefined)	inactive
CCCN1CCCC2Cc3nc(N)ncc3CC21 (centres undefined)	inactive
COc1ccc2c3c1O[C@H]1[C@@H](O)C=C[C@H]4C(C2)NCCC341 (some centres undefined)	inactive
CCCCCC(O)C1C(=O)OC(C)C(O)\C=C/C=C\C=C/C=C\C=C(\C)C(O)C(O)C(O)CC(O)CC(O)CC(O)CC(O)CC1O (centres undefined)	inactive
CCCCCc1cc(O)c2c(c1)OC(C)(C)C1CC=C(C)CC21 (centres undefined)	2510 nM (active)
